Results filed as inconclusive are left out. The source made the active and inactive calls. Unless noted, the call rests on the fitted dose curve; in most records, active means well fitted curve in the direction sought with a large enough effect; inconclusive means small, poorly fitted or top-dose-only effect, or another doubt; inactive means no such curve, though single readings can be large; an effect the other way counts as inactive or inconclusive.
Experiments:
[1] = qHTS to identify inhibitors of the type 1 interferon - major histocompatibility complex class I in skeletal muscle: primary screen against the NCATS Mechanism Interrogation Plate v5.0 (MIPE) Libary (AID 1347411); further: nearly all actives have a fitted effect of over 65% in size
How it was run: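 HLA-B HiBit myoblasts, dexamethasone-free medium + 4 ng/ml IFN-b, 24 h compound, 11-pt 1:3 from 46 uM final. Readout: Nano-Glo HiBiT lytic luminescence after 10 min lysis, RT.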

[2] = Primary qHTS for inhibitors of nuclear receptor binding SET domain protein 2 (NSD2) in an isogenic RCH-ACV NSD2 p.E1099K mutant (9B) (AID 1645876); further: nearly all actives have a fitted effect of over 70% in size
[3] = Primary qHTS for inhibitors of nuclear receptor binding SET domain protein 2 (NSD2) in an RCH-ACV wild type WT cells (2C) (AID 1645877); further: nearly all actives have a fitted effect of over 70% in size
[4] = molecular target: Glutathione peroxidase 1 (Homo sapiens) (UniProt P07203); test: Primary qHTS Assay for Inhibitors of Recombinant Selenoprotein Glutathione Peroxidase 1 (GPX1) (AID 1845191); further: nearly all actives have a fitted effect of over 65% in size
Sequence of Glutathione peroxidase 1 (Homo sapiens) (P07203 whole entry, looked up): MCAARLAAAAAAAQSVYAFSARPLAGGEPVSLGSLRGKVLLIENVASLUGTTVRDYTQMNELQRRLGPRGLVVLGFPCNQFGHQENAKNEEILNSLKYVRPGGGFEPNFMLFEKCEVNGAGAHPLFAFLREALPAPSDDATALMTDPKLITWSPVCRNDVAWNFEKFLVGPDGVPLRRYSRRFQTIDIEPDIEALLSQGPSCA
How it was run: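 GR-coupled readout: NADPH consumption tracked by fluorescence, ex 340/em 450 nm, at t=0 and after 15 min at RT. Final mix 10 nM GPX1, 1 mM GSH, 0.5 mM CHP, 0.5 mM NADPH, 100 nM GR, 0.01% BSA, following 30 min enzyme–compound preincubation.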

[5] = qHTS drug screen for cell cycle checkpoint inhibitors in PARPi-resistant BRCA-mutant ovarian cancer cell lines. (AID 1963452; calls by dose curve); settings: PEO1/OlaR viability, CellTiter-Glo luminescence, 96 h; for Z-AUC: stronger effect = lower value
How it was run: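 PEO1, PEO4 and PEO1/OlaR ovarian cancer cells, 600 per well, exposed 96 h at 37C to a dilution series. Viability read by CellTiter-Glo luminescence, normalized to DMSO and empty wells; activity summarized as Z-AUC.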

[6] = qHTS assay to identify inhibitors of the type 1 interferon - major histocompatibility complex class I in skeletal muscle: Counter screen cell viability and HiBit confirmation (AID 1347412); settings: iHSKM muscle cells + IFN-b, HiBiT or CellTiter-Glo, 24 h; for activity change, negative = inhibition: at 45.9 µM (top of the series); on activity change, negative = inhibition: on the % scale 0 is the no-effect control and ±100 the full control effect; on all read-outs here: nearly all actives have a fitted effect of over 60% in size
How it was run: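 After 24 h with human IFN-beta (4 ng/ml) and compound titrations (top 46 uM final, 1:3, 12 points), HLA-B HiBit myoblasts were lysed for either Nano-Glo HiBiT luminescence or CellTiter Glo viability on paired plates.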

[7] = molecular target: Phospholipid hydroperoxide glutathione peroxidase GPX4 (Homo sapiens) (UniProt P36969); test: Primary qHTS Assay for Inhibitors of Recombinant Selenoprotein Glutathione Peroxidase 4 (GPX4) (AID 1845192); settings: outcome: dose series up to 50 µM unless noted; further: nearly all actives have a fitted effect of over 65% in size; on activity change, negative = inhibition: on the % scale 0 is the no-effect control and ±100 the full control effect
Sequence of Phospholipid hydroperoxide glutathione peroxidase GPX4 (Homo sapiens) (P36969 whole entry, looked up): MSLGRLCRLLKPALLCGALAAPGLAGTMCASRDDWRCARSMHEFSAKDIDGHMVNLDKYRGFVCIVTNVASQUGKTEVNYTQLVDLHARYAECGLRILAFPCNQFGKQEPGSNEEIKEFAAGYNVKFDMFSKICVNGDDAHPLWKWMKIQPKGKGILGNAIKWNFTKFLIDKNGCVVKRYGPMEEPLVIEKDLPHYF
How it was run: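 Steps: GPX4 plus compound, 30 min RT; add GR/GSH/NADPH master mix; start with cumene hydroperoxide; read 340/450 nm fluorescence at 0 and 15 min. Finals were 200 nM GPX4, 1 mM GSH, 0.5 mM CHP, 0.5 mM NADPH, 100 nM GR.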

[8] = measured here: PEO1 parental Z-AUC
Potency means the concentration at half of the fitted maximal effect.

Compound | Potency [1] | Potency [2] | Potency [3] | Potency [4] | Z-AUC [5] | Z-AUC [5, 8] | Z-AUC ([5]; measured here: PEO4 Z-AUC) | Potency ([6]; HiBiT) | Potency [7] | activity change, negative = inhibition ([6]; Viability) | Potency [5] | Potency ([6]; Viability)
COC1=C2C[C@H](C)C[C@H](OC)[C@H](O)[C@@H](C)/C=C(/C)[C@H](OC(N)=O)[C@@H](OC)/C=C\C=C(\C)C(=O)NC(=CC1=O)C2=O | 2940 nM (active) | inactive | inactive | inactive | 0.322 (inactive) | 0.489 | 0.496 | 27.9 nM (active) | – | – | – | –
Cc1ccc(NC(=O)NCc2ccc3c(c2)CN(C2CCC(=O)NC2=O)C3=O)cc1Cl (stereo unspecified) | 14.7 nM (active) | 1.5 nM (active) | 1.2 nM (active) | inactive | -3.37 (inactive) | -3.53 | -3.45 | 7.9 nM (active) | inactive | -11.6% (inactive) | – | –
Cc1c[nH]c2nc(Nc3ccc(N4CCN(C)CC4)c(F)c3)nc(-c3cccc(CC#N)c3)c12 | 2340 nM (active) | 525 nM (active) | 332 nM (active) | inactive | -0.269 (inactive) | -0.34 | -0.115 | 1760 nM (active) | inactive | – | – | –
Cc1cc2cc(Oc3ccnc(Nc4cccc(CS(=O)(=O)NCCN(C)C)c4)n3)ccc2[nH]1 | 13100 nM (active) | 8330 nM (active) | 5900 nM (active) | inactive | 0.517 (inactive) | 0.192 | 0.0861 | 22200 nM (active) | – | -27.6% (inactive) | – | –
CO[C@H]1/C=C\C=C(\C)C(=O)NC2=CC(=O)C(NCCN(C)C)=C(C[C@@H](C)C[C@H](OC)[C@H](O)[C@@H](C)/C=C(/C)[C@@H]1OC(N)=O)C2=O | 46.6 nM (active) | 332 nM (active) | 235 nM (active) | inactive | – | -2.33 | -1.76 | 17.6 nM (active) | inactive | – | 219 nM (active) | –
CCc1cnn2c(NCc3ccc[n+]([O-])c3)cc(N3CCCC[C@H]3CCO)nc12 | 5.2 nM (active) | 37.2 nM (active) | 37.2 nM (active) | inactive | – | -2.15 | -1.73 | – | inactive | 5.42% (inactive) | 245 nM (active) | –
CN(C)C[C@@H]1CCn2cc(c3ccccc32)C2=C(C(=O)NC2=O)c2cn(c3ccccc23)CCO1 | 4660 nM (active) | 7420 nM (active) | 6610 nM (active) | inactive | 0.756 (inactive) | 0.389 | 0.797 | 27900 nM (active) | inactive | – | – | –
CC[C@@]1(O)C(=O)OCc2c1cc1n(c2=O)Cc2c-1nc1cc(F)c(C)c3c1c2[C@@H](N)CC3 | 165 nM (active) | 3.3 nM (active) | 2.6 nM (active) | 14500 nM (active) | – | -3.81 | -2.97 | 313 nM (active) | – | -10.9% (inactive) | 8.7 nM (active) | –
COC1CCC(N2C(=O)CNc3ncc(-c4ccc(C(C)(C)O)nc4)nc32)CC1 (stereo unspecified) | 13100 nM (active) | 3720 nM (active) | 3720 nM (active) | 4590 nM (active) | 1.16 (inactive) | 0.788 | 0.864 | 11100 nM (active) | 3210 nM (active) | -5.62% (inactive) | – | –
CCC[C@H](NC(=O)/C(C#N)=C/c1cccc(Br)n1)c1ccccc1 | 4150 nM (active) | 11800 nM (active) | 13200 nM (active) | inactive | 0.211 (inactive) | 0.0929 | 0.0816 | 6250 nM (active) | inactive | – | – | –
C=CC(=O)N1CC/C(=C\c2ccc(F)c([N+](=O)[O-])c2)C(=O)/C(=C/c2ccc(F)c([N+](=O)[O-])c2)C1 | 658 nM (active) | 83.3 nM (active) | 59 nM (active) | inactive | – | -2.29 | -2.19 | 222 nM (active) | inactive | – | 219 nM (active) | –
COc1cccc2c1C(=O)c1c(O)c3c(c(O)c1C2=O)C[C@@](O)(/C(CO)=N/NC(=O)CCCCCN1C(=O)C=CC1=O)C[C@@H]3O[C@H]1C[C@H](N)[C@H](O)[C@H](C)O1 | 3300 nM (active) | 209 nM (active) | 132 nM (active) | inactive | – | -1.6 | -1.55 | 2790 nM (active) | inactive | -0.403% (inactive) | 1100 nM (active) | –
CC(=O)c1cc2c(o1)C(=O)c1ccccc1C2=O | 523 nM (active) | 1860 nM (active) | 1320 nM (active) | 1290 nM (active) | – | -1.52 | -1.88 | 249 nM (active) | – | – | 549 nM (active) | 394 nM (active)
C=CCNC1=C2CC(C)CC(OC)C(O)C(C)/C=C(\C)C(OC(N)=O)C(OC)/C=C/C=C(\C)C(=O)NC(=CC1=O)C2=O (stereo unspecified) | 58.7 nM (active) | 1320 nM (active) | 1320 nM (active) | inactive | -0.25 (inactive) | -0.657 | -0.0403 | 49.7 nM (active) | – | – | – | –
CN(Cc1ccc(/C=C/C(=O)NO)cc1)CC12CC3CC(CC(C3)C1)C2 | 330 nM (active) | 263 nM (active) | 209 nM (active) | inactive | -0.476 (inactive) | -0.953 | -1.12 | 351 nM (active) | inactive | -18.3% (inactive) | – | –
Cc1[nH]c(/C=C2\C(=O)Nc3ccc(S(=O)(=O)Cc4c(Cl)cccc4Cl)cc32)c(C)c1C(=O)N1CCC[C@@H]1CN1CCCC1 | 5230 nM (active) | 6610 nM (active) | 5250 nM (active) | inactive | 0.541 (inactive) | 0.565 | 0.0929 | 22200 nM (active) | inactive | – | – | –
